Assay results reported in PubChem BioAssay AID1159580 (chemical genetic matrix, 2015).
Screen size: about 5,500 compounds; about 2,000 (36%) were called active. Roughly 18% stayed inconclusive and do not appear here. Cut-off read from the data, not from the text of the source: active = normalized growth mostly below about 0.91 (no sharp cut-off); inconclusive = no clear call, values can overlap the other calls; inactive = mostly above about 0.92. Some of the results follow.

Test: chemical genetic growth profiling, strain panel (AID 1159580);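 note: tested at 20 µM; growth read once vehicle control cultures reached saturation at 30 °C; 1 = growth at the plate median or of vehicle wells; lower values mean less growth of the strain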
Settings: S. cerevisiae deletion strains, growth OD

Measured: normalized growth

CC(C)c1c(C(=O)c2ccccc2)c(-c2ccccc2)c(-c2ccc(F)cc2)n1CC[C@@H](O)C[C@@H](O)CC(=O)O
inactive: locus YAL030W, strain snc1, active compounds read low 0.94 | locus YBR009C, strain hhf1, active compounds read low 0.924 | locus YBR171W, strain sec66, active compounds read low 0.984 | locus YCL011C, strain gbp2, active compounds read low 0.942 | locus YCL069W, strain vba3, active compounds read low 0.934 | locus YDL005C, strain med2, active compounds read low 0.987 | locus YDL040C, strain nat1, active compounds read low 0.99 | locus YDR001C, strain nth1, active compounds read low 0.957 | locus YDR159W, strain sac3, active compounds read low 0.882 | locus YDR195W, strain ref2 1.04 | locus YDR297W, strain sur2, active compounds read low 0.946 | locus YDR335W, strain msn5, active compounds read low 0.919 | locus YDR392W, strain spt3, active compounds read low 1.01 | locus YEL037C, strain rad23, active compounds read low 0.935 | locus YEL061C, strain CIN8 (second series), active compounds read low 0.955 | locus YER016W, strain bim1, active compounds read low 0.949 | locus YER111C, strain swi4, active compounds read low 0.981 | locus YER155C, strain BEM2 (second series), active compounds read low 0.917 | locus YGL167C, strain pmr1, active compounds read low 1 | locus YGL173C, strain kem1, active compounds read low 0.907 | locus YGL227W, strain vid30, active compounds read low 0.962 | locus YGL240W, strain doc1, active compounds read low 0.981 | locus YJL095W, strain BCK1 (second series), active compounds read low 0.957 | locus YJL115W, strain asf1, active compounds read low 0.953 | locus YJL129C, strain trk1, active compounds read low 0.916 | locus YJL164C, strain tpk1, active compounds read low 0.922 | locus YJL166W, strain qcr8, active compounds read low 0.926 | locus YKL160W, strain elf1, active compounds read low 0.921 | locus YKR026C, strain gcn3, active compounds read low 0.952 | locus YKR091W, strain srl3, active compounds read low 0.98 | locus YLL026W, active compounds read low 0.937 | locus YLL041C, strain sdh2, active compounds read low 0.981 | locus YLR027C, strain aat2, active compounds read low 0.933 | locus YLR258W, strain gsy2, active compounds read low 0.932 | locus YLR262C, strain YPT6 (second series), active compounds read low 0.973 | locus YLR320W, strain mms22, active compounds read low 0.899 | locus YLR342W, strain FKS1, active compounds read low 0.94 | locus YLR384C, strain iki3, active compounds read low 0.959 | locus YML120C, strain ndi1, active compounds read low 0.93 | locus YMR058W, strain fet3, active compounds read low 0.909 | locus YMR129W, active compounds read low 0.946 | locus YMR205C, strain PFK2, active compounds read low 0.946 | locus YNL071W, strain lat1, active compounds read low 0.939 | locus YNL209W, strain ssb2, active compounds read low 0.939 | locus YNL248C, strain rpa49, active compounds read low 1.02 | locus YNL322C, strain KRE1 (second series), active compounds read low 0.977 | locus YNR049C, strain mso1, active compounds read low 0.952 | locus YOR080W, strain dia2, active compounds read low 0.939 | locus YOR106W, strain vam3, active compounds read low 0.877 | locus YOR265W, strain rbl2, active compounds read low 0.95 | locus YOR290C, strain snf2, active compounds read low 0.895 | locus YPL078C, strain atp4, active compounds read low 0.908 | locus YPL106C, strain sse1, active compounds read low 1.11 | locus YPL240C, strain hsp82, active compounds read low 0.971

COc1ccc(NNC(=O)c2sc3ccccc3c2Cl)cc1
active: locus YDL214C, strain PRR2, active compounds read low 0.692 | locus YER123W, strain YCK3, active compounds read low 0.287 | locus YER133W, strain GLC7, active compounds read low 0.663 | locus YFR019W, strain FAB1, active compounds read low 0.37 | locus YGR040W, strain KSS1, active compounds read low 0.681 | locus YGR052W, strain FMP48, active compounds read low 0.558 | locus YGR092W, strain DBF2, active compounds read low 0.117 | locus YHR030C, strain SLT2, active compounds read low 0.302 | locus YHR079C, strain IRE1, active compounds read low 0.502 | locus YJL095W, strain BCK1, active compounds read low 0.341 | locus YJL157C, strain FAR1, active compounds read low 0.544 | locus YJR066W, strain TOR1 (second series), active compounds read low 0.243 | locus YKL048C, strain ELM1, active compounds read low 0.658 | locus YKL067W, strain YNK1, active compounds read low 0.587 | locus YKL101W, strain HSL1, active compounds read low 0.657 | locus YKL203C, strain TOR2, active compounds read low 0.686 | locus YLR113W, strain HOG1, active compounds read low 0.293 | locus YLR133W, strain CKI1, active compounds read low 0.627 | locus YLR403W, strain SFP1, active compounds read low 0.563 | locus YML070W, strain DAK1, active compounds read low 0.419 | locus YMR205C, strain PFK2 (second series), active compounds read low 0.659 | locus YNL020C, strain ARK1, active compounds read low 0.643 | locus YNL307C, strain MCK1 (second series), active compounds read low 0.262 | locus YOL136C, strain PFK27, active compounds read low 0.433 | locus YOR061W, strain CKA2, active compounds read low 0.299 | locus YOR119C, strain RIO1, active compounds read low 0.604 | locus YOR231W, strain MKK1, active compounds read low 0.507 | locus YPL031C, strain PHO85, active compounds read low 0.657 | locus YPL153C, strain RAD53, active compounds read low 0.525 | locus YPL204W, strain HRR25, active compounds read low 0.576 | locus YPL256C, strain CLN2, active compounds read low 0.441
inactive: locus YAR019C, strain CDC15, active compounds read low 0.921 | locus YBL105C, strain PKC1, active compounds read low 0.927 | locus YBR135W, strain CKS1, active compounds read low 0.915 | locus YBR136W, strain MEC1, active compounds read low 0.922 | locus YBR160W, strain CDC28, active compounds read low 0.927 | locus YDL017W, strain CDC7, active compounds read low 0.936 | locus YDL028C, strain MPS1, active compounds read low 0.929 | locus YDL101C, strain DUN1, active compounds read low 0.954 | locus YDL108W, strain KIN28, active compounds read low 0.93 | locus YDL132W, strain cdc53, active compounds read low 0.959 | locus YDR052C, strain DBF4, active compounds read low 0.935 | locus YDR054C, strain cdc34, active compounds read low 0.923 | locus YDR226W, strain ADK1, active compounds read low 0.938 | locus YDR477W, strain SNF1, active compounds read low 0.694 | locus YFL009W, strain cdc4, active compounds read low 0.941 | locus YFL029C, strain CAK1, active compounds read low 0.92 | locus YFR003C, strain YPI1, active compounds read low 0.93 | locus YFR028C, strain CDC14, active compounds read low 0.92 | locus YHR082C, strain KSP1, active compounds read low 0.656 | locus YHR205W, strain SCH9, active compounds read low 0.612 | locus YIL147C, strain SLN1, active compounds read low 0.924 | locus YJL128C, strain PBS2, active compounds read low 0.878 | locus YJR016C, strain ILV3, active compounds read low 0.903 | locus YJR066W, strain TOR1, active compounds read low 0.579 | locus YKL193C, strain SDS22, active compounds read low 0.923 | locus YMR001C, strain CDC5, active compounds read low 0.925 | locus YMR277W, strain FCP1, active compounds read low 0.926 | locus YNL006W, strain LST8, active compounds read low 0.914 | locus YNL161W, strain CBK1, active compounds read low 0.918 | locus YNL183C, strain NPR1, active compounds read low 0.595 | locus YNL207W, strain RIO2, active compounds read low 0.948 | locus YNL222W, strain SSU72, active compounds read low 0.906 | locus YOL078W, strain AVO1, active compounds read low 0.913 | locus YOR329C, strain SCD5, active compounds read low 0.927 | locus YPL209C, strain IPL1, active compounds read low 0.918 | locus YPR025C, strain CCL1, active compounds read low 0.929 | locus YPR106W, strain ISR1, active compounds read low 0.907 | locus YPR111W, strain DBF20, active compounds read low 0.918 | strain NNK1, active compounds read low 0.908 | strain TSCII, active compounds read low 0.923
